Assay results published in PubChem BioAssay.

Each compound was assayed on Human papillomavirus type 1a E7 protein (residues 1-88) (assay: HPV1a E7 small-molecule binders, primary screen, biochemical, small-molecule microarray, residues 1-88, 635 nm (AID 1129)). Details: small-molecule microarray binding, fluorescence 635 nm; higher = more signal.

**Q.** With `O=C(O)[C@@H]1Cc2c([nH]c3ccccc23)[C@@H](c2ccccc2)N1` as the compound, how does the composite z-score read?
**A.** 0.299

**Q.** How did the composite z-score turn out when `COc1cc2c(cc1OC)CN(C(=O)[C@@H]1[C@H]3C(=O)O[C@H](c4ccccc4)[C@H](c4ccccc4)N3[C@H](c3ccccc3OCCO)[C@@]13C(=O)Nc1ccccc13)CC2` was run?
**A.** 1.22

**Q.** With `CCCC=C(CCC)[C@@H](NS(=O)(=O)c1ccc(-c2ccccc2)cc1)c1ccc(C(=O)OC)cc1` as the compound, how does the composite z-score read?
**A.** -0.997

**Q.** `O=C/C=C/c1ccccc1Cl` was tested. Which composite z-score did it give?
**A.** -0.836

**Q.** For `[N-]=[N+]=NCc1ccccc1[C@H]1OC(c2ccc(OCCCO)cc2)=N[C@@]1(Cc1ccccc1N=[N+]=[N-])C(=O)NCc1ccccc1`, which composite z-score is on record?
**A.** 1.18

**Q.** With `O=C1c2ccccc2[C@](Cc2ccccc2I)(C(=O)O)[C@H](c2ccc(CO)cc2)N1C1CCCCC1` as the compound, how does the composite z-score read?
**A.** 1.24

**Q.** For `C=CCC(OC(C)=O)[C@@H]1[C@@H](N(Cc2cc3ccccc3o2)C(=O)Cc2ccc(F)cc2)c2cc(OCCCO)ccc2N1C(=O)c1ccc(-c2ccccc2)cc1` (stereo partly drawn), which composite z-score is on record?
**A.** -0.844

These compounds were tested against Focal adhesion kinase 1 (Homo sapiens) (UniProt Q05397) (assay: PTK2 protein binding on printed compound slides – biochemical, small-molecule microarray, 635/667 nm fluorescence, BSA, DTT, primary screen (AID 1130;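 also: composite of spot emission at 667 nm and signal to noise over triplicate slides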)). Details: 635 nm fluorescence, higher = more signal.
Chain of Focal adhesion kinase 1 (Homo sapiens) (Q05397 whole entry, looked up): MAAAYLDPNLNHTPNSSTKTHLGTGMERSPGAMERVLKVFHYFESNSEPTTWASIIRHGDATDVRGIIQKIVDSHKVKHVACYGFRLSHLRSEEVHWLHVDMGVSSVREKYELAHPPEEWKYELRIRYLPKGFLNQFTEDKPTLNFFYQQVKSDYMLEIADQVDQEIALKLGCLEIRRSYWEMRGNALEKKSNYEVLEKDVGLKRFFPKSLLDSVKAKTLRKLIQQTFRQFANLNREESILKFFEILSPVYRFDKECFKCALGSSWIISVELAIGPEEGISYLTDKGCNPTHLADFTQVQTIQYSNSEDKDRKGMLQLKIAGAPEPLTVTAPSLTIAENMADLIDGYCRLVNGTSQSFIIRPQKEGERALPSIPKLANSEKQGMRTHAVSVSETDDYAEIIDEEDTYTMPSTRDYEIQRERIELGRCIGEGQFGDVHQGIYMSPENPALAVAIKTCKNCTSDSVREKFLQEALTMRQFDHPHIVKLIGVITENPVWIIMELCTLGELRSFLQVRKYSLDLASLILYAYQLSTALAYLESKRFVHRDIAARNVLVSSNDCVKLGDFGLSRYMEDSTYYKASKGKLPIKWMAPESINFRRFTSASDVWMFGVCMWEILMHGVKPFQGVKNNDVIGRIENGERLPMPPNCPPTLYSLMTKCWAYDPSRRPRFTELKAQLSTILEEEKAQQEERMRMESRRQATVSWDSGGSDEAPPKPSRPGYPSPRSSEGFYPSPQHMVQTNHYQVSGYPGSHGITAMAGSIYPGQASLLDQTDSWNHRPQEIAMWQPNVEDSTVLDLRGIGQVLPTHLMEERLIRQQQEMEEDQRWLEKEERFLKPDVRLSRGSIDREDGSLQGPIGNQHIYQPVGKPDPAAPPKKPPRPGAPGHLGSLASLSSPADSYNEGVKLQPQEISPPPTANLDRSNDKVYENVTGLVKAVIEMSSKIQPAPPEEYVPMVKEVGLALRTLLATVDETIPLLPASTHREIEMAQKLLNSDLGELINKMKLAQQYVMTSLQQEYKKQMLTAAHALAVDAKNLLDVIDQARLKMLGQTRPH

**Q.** With `C=CCc1cccc([C@@H]2[C@@H](C)CC[C@H]3C(=O)N4[C@H](c5cccc(CC=C)c5)[C@@H](C)CC[C@H]4C(=O)N23)c1` as the compound, how does the composite z-score read?
**A.** 0.19

**Q.** Which composite z-score does the source give for `CCCCCCc1nc(C2CC2)c(C)c2c1[Si](C(C)C)(C(C)C)OC2` here?
**A.** -0.695

**Q.** How did the composite z-score turn out when `CC(C)(C)OC(=O)CC[C@]1(C(=O)NCCN2CCOCC2)N=C(c2ccc(OCCCO)cc2)O[C@H]1c1ccccc1CN=[N+]=[N-]` was run?
**A.** 1.17

**Q.** `CCOC(=O)C[C@H]1[C@H](OC(=O)c2ccccc2-c2ccccc2)[C@@H](NC(=O)c2ccc(-c3ccccc3)cc2)c2cc(OCCCO)ccc2N1C(=O)Cc1ccc(OC)cc1` was tested. Which composite z-score did it give?
**A.** 0.371

**Q.** For `C=CCN1C(=O)[C@@]2(Cc3ccccc3)N=C(c3ccc(OCCCO)cc3)O[C@H]2c2ccccc21`, which composite z-score is on record?
**A.** 0.665

**Q.** `C=CCC(OC(C)=O)[C@@H]1[C@@H](N(Cc2cc3ccccc3o2)C(=O)c2ccc(C)cc2)c2cc(OCCCO)ccc2N1C(=O)c1ccc2ccccc2n1` (stereo partly drawn) was tested. Which composite z-score did it give?
**A.** 0.178

**Q.** How did the composite z-score turn out when `C=C(C(=O)CC[C@H](OC(=O)c1ccccc1-c1ccccc1C(=O)O)c1ccc(CO)o1)C(C)C` was run?
**A.** 0.0321

**Q.** For `O=C(CS)NCCCCCNC(=O)[C@H]1C[C@H]2C(=O)N3CCC[C@H]3C(=O)N2[C@H]1c1ccc(O)cc1`, which composite z-score is on record?
**A.** -0.384

**Q.** Which composite z-score does the source give for `N#Cc1ccc(NN2C(C(O)CCc3ccccc3)C=CC3C(=O)N(c4ccccc4)C(=O)C32)cc1` (stereo not drawn) here?
**A.** 0.945

**Q.** `O=[N+]([O-])c1ccc(C[n+]2ccc3ccc(O)cc3c2)o1` was tested. Which composite z-score did it give?
**A.** 0.326

**Q.** For `Cc1ccc(S[C@]2(C(=O)NC(C)C)CC(=O)N(Cc3cc(C(F)(F)F)cc(C(F)(F)F)c3)[C@@H]2c2ccc(CO)cc2I)cc1`, which composite z-score is on record?
**A.** 0.481

**Q.** `COC(=O)[C@@]1(Cc2ccccc2N=[N+]=[N-])N=C(c2ccc(OCCCO)cc2)O[C@H]1c1ccccc1CN=[N+]=[N-]` was tested. Which composite z-score did it give?
**A.** 0.926

**Q.** Which composite z-score does the source give for `O=C(NCc1ccccc1)c1ccc(Br)cc1[N+](=O)[O-]` here?
**A.** -0.1

**Q.** How did the composite z-score turn out when `C=C(COC)/C(=C/C[C@H](OC(C)=O)c1ccc(OCCO)cc1)c1cnc2ccccc2c1` was run?
**A.** 0.771

**Q.** For `COc1cc2c(cc1OC)CN(C(=O)[C@H]1[C@@H]3C(=O)O[C@@H](c4ccccc4)[C@@H](c4ccccc4)N3[C@@H](c3ccccc3OCCO)[C@]13C(=O)Nc1ccc(C#CC4(O)CCCCCC4)cc13)CC2`, which composite z-score is on record?
**A.** -0.0047

**Q.** How did the composite z-score turn out when `COCCOC(=O)N1C(=O)[C@@]2(c3cc(C#CCCO)ccc31)[C@H](c1ccc(O)cc1)N1[C@H](c3ccccc3)[C@H](c3ccccc3)OC(=O)[C@H]1[C@@H]2C(=O)Nc1nc2ccccc2s1` was run?
**A.** 0.214

**Q.** With `CC[C@H]1C2=C3C(CC[C@H]4C(OC)OC[C@](C)([C@@H]34)N(C(=O)OC(C)(C)C)C2)C(CO)C1CO` (stereo partly drawn) as the compound, how does the composite z-score read?
**A.** 1.47

**Q.** `CN(C)C(=O)[C@@]1(Cc2ccccc2N=[N+]=[N-])N=C(c2ccc(OCCCO)cc2)O[C@H]1c1ccccc1CN=[N+]=[N-]` was tested. Which composite z-score did it give?
**A.** 1.02

**Q.** `CC(C)[C@H]1NC(=O)[C@@]23C(=O)N[C@@H](Cc4ccccc4)C2[C@H](C)[C@@]2(C)O[C@H]2C3/C=C/C/C=C\CNC(=O)[C@H](C)NC1=O` (stereo partly drawn) was tested. Which composite z-score did it give?
**A.** -0.67

**Q.** How did the composite z-score turn out when `O=C1c2ccccc2[C@](Cc2ccccc2I)(C(=O)NCc2ccccc2)[C@H](c2ccc(CO)cc2)N1Cc1ccccc1C(F)(F)F` was run?
**A.** -0.328

**Q.** How did the composite z-score turn out when `O=C1c2ccccc2[C@](Cc2ccccc2I)(C(=O)NCC(F)(F)F)[C@H](c2ccc(CO)cc2)N1Cc1ccccc1C(F)(F)F` was run?
**A.** 0.857

**Q.** `CCC1=C2CN(Cc3ccccc3Br)[C@@H]([C@@H](O)Cc3ccccc3)C2C=CCC1` (stereo partly drawn) was tested. Which composite z-score did it give?
**A.** 0.172

**Q.** How did the composite z-score turn out when `C=CCc1cccc([C@H]2N[C@H](C(=O)O)CC[C@@H]2C)c1` was run?
**A.** 1.34

**Q.** Which composite z-score does the source give for `COC(=O)C1=CC(c2ccc(CO)cc2)=CC(c2cccs2)N(Cc2cccc(OC(F)(F)F)c2)C=C1C(=O)OC` (stereo not drawn) here?
**A.** 0.409

**Q.** With `C=C(CCCC)C(=O)CC[C@@H](OC(=O)c1cccnc1)c1cccc(OCCO)c1` as the compound, how does the composite z-score read?
**A.** 0.533

**Q.** Which composite z-score does the source give for `CO[C@H]1COC(=O)[C@H](Cc2ccccc2)NC(=O)CC=C[C@@H](C)[C@H](OC)COC(=O)CC=C[C@@H]1C` here?
**A.** -0.237

**Q.** Which composite z-score does the source give for `COCCOC(=O)N1C(=O)[C@@]2(c3cc(C#CCC(C(=O)OC)C(=O)OC)ccc31)[C@H](C(=O)N1CCN(c3ncccn3)CC1)[C@H]1C(=O)O[C@H](c3ccccc3)[C@H](c3ccccc3)N1[C@@H]2c1ccc(O)cc1` here?
**A.** 0.89

**Q.** For `CCCC=C(CCC)[C@@H](NS(=O)(=O)c1cccc(C(F)(F)F)c1)c1ccc(C(=O)OC)cc1`, which composite z-score is on record?
**A.** -0.209

**Q.** With `NC(=O)[C@H]1[C@@H]2C(=O)O[C@@H](c3ccccc3)[C@@H](c3ccccc3)N2[C@@H](c2ccc(O)cc2)[C@]12C(=O)Nc1ccc(C#CCCO)cc12` as the compound, how does the composite z-score read?
**A.** -0.574

**Q.** Which composite z-score does the source give for `O=C(O)[C@@H]1Cc2c([nH]c3ccccc23)[C@@H](c2ccccc2)N1` here?
**A.** 0.948

**Q.** For `COc1cc2c(cc1OC)CN(C(=O)[C@@H]1[C@H]3C(=O)O[C@H](c4ccccc4)[C@H](c4ccccc4)N3[C@H](c3ccccc3OCCO)[C@@]13C(=O)Nc1ccccc13)CC2`, which composite z-score is on record?
**A.** 0.702

**Q.** With `CCCC=C(CCC)[C@@H](NS(=O)(=O)c1ccc(-c2ccccc2)cc1)c1ccc(C(=O)OC)cc1` as the compound, how does the composite z-score read?
**A.** -0.15

**Q.** With `O=C/C=C/c1ccccc1Cl` as the compound, how does the composite z-score read?
**A.** 0.878

**Q.** `[N-]=[N+]=NCc1ccccc1[C@H]1OC(c2ccc(OCCCO)cc2)=N[C@@]1(Cc1ccccc1N=[N+]=[N-])C(=O)NCc1ccccc1` was tested. Which composite z-score did it give?
**A.** 0.636

**Q.** For `O=C1c2ccccc2[C@](Cc2ccccc2I)(C(=O)O)[C@H](c2ccc(CO)cc2)N1C1CCCCC1`, which composite z-score is on record?
**A.** 0.398

**Q.** `C=CCC(OC(C)=O)[C@@H]1[C@@H](N(Cc2cc3ccccc3o2)C(=O)Cc2ccc(F)cc2)c2cc(OCCCO)ccc2N1C(=O)c1ccc(-c2ccccc2)cc1` (stereo partly drawn) was tested. Which composite z-score did it give?
**A.** -0.341
